cardiac RTF act: increases calcium sensitivity of human cardiac regulated thin filaments; 340,000 compounds, 0.24% hits; activation, % at 7.2 µM; IANBD-labeled TnC RTF fluorescence at EC20 calcium; 0% EC20 calcium, 100% full calcium;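 active = activation above the mean over all tested compounds plus 3 SD, cut at about 30% in these data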;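 also: rise in fluorescence read as greater calcium sensitivity of cardiac thin filaments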
C-LANA FP: KSHV C-LANA DNA binding inhibition | MBP-C-LANA/FAM-LBS DNA binding, fluorescence polarization | inhibition, % at 9 µM | 340,000 compounds, 0.078% hits | AID 504423;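 active = highest replicate inhibition at or above 60% at 9 µM, even if other replicates fall short; inactive = all replicates below 60% inhibition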;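 also: 0% = neutral control wells and 100% = 4 µM acridine orange control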
IDE cell inh: inhibits human insulin-degrading enzyme in HEK cells; FAbetaB cleavage, fluorescence polarization; 320,000 compounds, 0.41% hits; inhibition, % at 5.59 µM; AID 434962;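 active = percent inhibition above the average of all tested compounds plus 3 SD, set per screening campaign, cut at about 16% in these data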;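 also: IDE supplied by intact live HEK cells; FP after avidin binding of uncleaved biotin substrate so inhibition keeps polarization high; 0% = DMSO wells and 100% = 60 µM reference IDE inhibitor Ii1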
Target sequence (P14735 whole entry, looked up): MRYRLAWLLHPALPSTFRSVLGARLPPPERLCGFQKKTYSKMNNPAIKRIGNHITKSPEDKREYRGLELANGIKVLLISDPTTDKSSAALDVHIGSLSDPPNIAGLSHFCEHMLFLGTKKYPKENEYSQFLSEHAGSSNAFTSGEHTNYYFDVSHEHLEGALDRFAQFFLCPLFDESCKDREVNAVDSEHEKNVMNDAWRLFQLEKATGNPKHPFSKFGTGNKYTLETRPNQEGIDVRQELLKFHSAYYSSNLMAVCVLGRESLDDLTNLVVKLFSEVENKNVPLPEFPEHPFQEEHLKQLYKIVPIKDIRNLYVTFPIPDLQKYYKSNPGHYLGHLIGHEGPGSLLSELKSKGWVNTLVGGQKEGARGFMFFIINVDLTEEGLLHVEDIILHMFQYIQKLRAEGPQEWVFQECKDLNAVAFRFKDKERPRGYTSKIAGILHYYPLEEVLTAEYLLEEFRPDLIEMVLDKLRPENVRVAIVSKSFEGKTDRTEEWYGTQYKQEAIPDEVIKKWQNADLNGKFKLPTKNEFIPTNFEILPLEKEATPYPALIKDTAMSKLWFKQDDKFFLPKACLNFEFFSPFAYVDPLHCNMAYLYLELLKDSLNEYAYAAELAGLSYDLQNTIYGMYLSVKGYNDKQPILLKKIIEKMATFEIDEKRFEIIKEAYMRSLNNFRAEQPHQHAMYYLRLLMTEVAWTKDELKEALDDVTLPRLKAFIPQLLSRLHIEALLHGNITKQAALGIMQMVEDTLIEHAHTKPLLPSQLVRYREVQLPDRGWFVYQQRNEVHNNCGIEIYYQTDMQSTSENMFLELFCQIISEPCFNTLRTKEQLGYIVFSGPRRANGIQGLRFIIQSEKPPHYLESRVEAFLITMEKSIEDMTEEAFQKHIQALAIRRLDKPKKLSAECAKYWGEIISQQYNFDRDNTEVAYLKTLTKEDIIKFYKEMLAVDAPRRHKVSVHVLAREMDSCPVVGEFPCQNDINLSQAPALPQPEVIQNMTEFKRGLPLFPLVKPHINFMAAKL
Keap1 Nrf2 FP: disrupts human Keap1 binding to Nrf2 peptide | Q14145 | Keap1 Kelch-Nrf2 peptide fluorescence polarization, 1536-well | inhibition, % at 9.4 µM | 340,000 compounds, 0.15% hits | AID 504523; in the data active = inhibition above about 12%;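 also: human Keap1 Kelch domain with fluorescein labeled Nrf2 9mer peptide probe; 0% = neutral control wells and 100% = peptide positive control; higher means more block of Keap1 binding to Nrf2 peptide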
IDE act: activators of human insulin-degrading enzyme in cells. P14735. 340,000 compounds, 0.073% hits. HEK cells, FAbeta-B cleavage, fluorescence polarization; 0% vehicle, 100% cell-free pure enzyme wells. activation, % at 5.96 µM;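 active = activation above the mean of all tested compounds plus 3 SD, set per screening campaign, cut at about 17% in these data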
Cardiac RTF inh: cardiac RTF calcium desensitization. IANBD-labeled cardiac RTF, Ca2+ fluorescence. inhibition, % at 7.15 µM. 340,000 compounds, 0.12% hits. AID 493244;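 active = inhibition above the mean inhibition of all tested compounds plus 3 SD, cut at about 17% in these data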;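 also: assay run at fixed EC70 calcium of 1.6 mM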
RTF inh confirm: cardiac RTF calcium sensitivity inhibition, confirmation. reconstituted cardiac thin filaments, calcium sensitivity fluorescence. inhibition, % at 7.15 µM. shares compounds with Cardiac RTF inh. 360 compounds, 8% hits. AID 504635; in the data active = inhibition above about 18%
The depositor's hits bear a star; ? = inconclusive; . = no result shown. Rows were chosen to be rich in hits. Some 0.81% of all compounds tested hit in one or more screens of this group.

SMILES | cardiac RTF act | C-LANA FP | IDE cell inh | Keap1 Nrf2 FP | IDE act | Cardiac RTF inh | RTF inh confirm
CN(Cc1cn(-c2ccccc2)nc1-c1ccc(F)cc1)C(=O)CCC(=O)O | -6.1 | 1.5 | 4.6 | 1.2 | -0.7 | 17.2* | -6.5
CCc1ccc([C@@H]2C[C@H]3CN(Cc4ccccc4OC)C(=O)[C@]34CCCN24)cc1 | 0.9 | 1.3 | 3.8 | -0.6 | 2.1 | 55.3* | -4.8
CCOC(=O)C1(CC2CC2)CCN(Cc2cn(C)c3ccccc23)CC1 | 0.5 | 2.0 | 3.5 | -0.5 | 2.6 | 17.0* | -7.1
Cc1ccc(S(=O)(=O)N2CCOCC2)cc1C(=O)Nc1ccncc1 | -1.8 | -1.8 | -4.7 | -1.7 | 1.9 | -5.1 | .
O=C(Nc1ccnn1C1CCN(Cc2cccnc2)CC1)c1ccccc1Cl | -6.8 | -0.8 | -1.4 | -3.9 | 4.2 | 17.5* | -0.8
CCN1CCCC1CN(Cc1cc2cc(OC)ccc2[nH]c1=O)C(=O)NCc1ccccc1 (stereo not drawn) | 3.0 | -4.0 | 7.9 | 2.0 | 5.7 | -2.1 | .
COc1ccc(-n2c(O)c(C=Nc3ccccc3)c3ccccc3c2=O)cc1 | -1.8 | -1.4 | 2.3 | 0.0 | 2.4 | -4.8 | .
COc1ccccc1NC(=O)CCCC(=O)OC(C)C(=O)c1ccccc1 (stereo not drawn) | -0.6 | 0.2 | 1.6 | -5.4 | -3.1 | -1.2 | .
COc1ccc(C(=O)c2ccccc2O)c(O)c1 | -5.5 | -0.4 | -3.1 | 0.9 | 5.0 | 17.4* | -3.2
CNC(=O)c1ccc(NC(=O)CC23CC4CC(CC(C4)C2)C3)cc1 | -7.5 | 0.3 | 0.6 | -2.4 | 3.9 | -9.2 | .
C=CCOC(=O)C1=C(C)Nc2ncnn2C1c1cc(Br)ccc1F (stereo not drawn) | 1.5 | 1.6 | 1.8 | -1.3 | -2.5 | -5.4 | .
O=C1CSC(c2cccc(F)c2)N1c1c(F)cccc1F (stereo not drawn) | 1.9 | 1.0 | 0.5 | -1.0 | 2.0 | -1.0 | .
O=C(Nc1nccs1)c1ccc(-c2ccc(F)cc2)o1 | -3.5 | 1.6 | 3.6 | -1.6 | -6.1 | 17.1* | -5.5
COc1ccccc1CN1C[C@@H]2C[C@@H](c3ccc(C)cc3)N3CCC[C@@]23C1=O | 5.3 | 2.2 | 1.3 | -5.6 | -1.8 | -17.0 | .
Cc1nn(C)c(C)c1N1C(=O)c2cccc3c(Br)ccc(c23)C1=O | 7.9 | -1.0 | 6.8 | -4.8 | -5.9 | -5.1 | .
Nc1c(S(=O)(=O)O)cc(NC(=O)c2ccccc2)c2c1C(=O)c1ccccc1C2=O | -10.5 | 1.0 | 1.0 | -7.5 | -4.0 | 34.9* | 4.8
Cn1c(=NC(=O)CS(=O)(=O)c2ccccc2)sc2cc([N+](=O)[O-])ccc21 | -4.9 | -0.3 | 1.4 | -0.7 | -0.4 | -1.2 | .
S=c1[nH]nc(-c2ccco2)n1/N=C/C=C/c1ccco1 | -12.0 | 8.5 | 0.4 | -5.4 | -3.4 | 17.7* | -9.1
Nc1c(S(=O)(=O)c2cccs2)c2nc3ccccc3nc2n1/N=C/c1cccc(O)c1 | -5.8 | 3.0 | 5.3 | 1.0 | -0.1 | 20.1* | 6.0
Nc1c(C(=O)NC2CC2)sc2nc3c(c(-c4ccco4)c12)CC/C3=C/c1ccco1 | -16.9 | 6.2 | 10.3 | -6.8 | -8.4 | 30.8* | 98.2*
Cc1cc(C)c2cc(CN(CCN(C)C)C(=O)Nc3ccccc3Cl)c(=O)[nH]c2c1 | 4.2 | -2.9 | 1.3 | 0.4 | 2.9 | -3.1 | .
O=C(OCC1CC(c2ccccc2)=NO1)c1ccc(Br)cc1 (stereo not drawn) | 1.6 | 2.6 | 0.1 | -1.4 | 2.3 | 17.9* | -1.4
O=C(O)CSc1cc(C(=O)c2ccccc2O)cn2c(=O)c3c4c(sc3nc12)CCCC4 | -8.3 | 2.0 | . | -0.2 | -5.9 | 21.9* | 4.9
O=C(NCCc1c[nH]c2ccccc12)C(=O)NCC1OCCN1S(=O)(=O)c1ccccc1 (stereo not drawn) | -1.2 | 0.4 | 0.9 | -0.2 | 1.9 | 18.5* | -4.5
Cc1ccccc1C(=O)N/N=C1/SCC(=O)N1Cc1ccccc1 | 2.7 | -1.5 | 2.4 | 0.3 | 2.2 | 18.3* | 1.5
SMILES | cardiac RTF act | C-LANA FP | IDE cell inh | Keap1 Nrf2 FP | IDE act | Cardiac RTF inh | RTF inh confirm
COc1ccc(OC)c(-n2c(SCC(=O)N3CCc4ccccc43)nc3c(c2=O)SCC3)c1 | 1.1 | 0.3 | 6.1 | 0.7 | -1.9 | 39.8* | -3.1
Cc1cccc(NC(=O)c2cnn(C)c2)c1C | 4.8 | 0.0 | -2.3 | 1.0 | 2.7 | 17.3* | -1.7
Cc1cccc(C)c1NC(=O)COC(=O)c1c2c(nc3ccccc13)/C(=C\c1ccc3c(c1)OCO3)CCC2 | 6.2 | 2.0 | -29.2 | ? | 4.9 | -1.9 | .
N#Cc1nc(COc2ccc(F)cc2)oc1N1CCCCC1 | -1.0 | -0.7 | 9.5 | 2.6 | -0.2 | 24.2* | -2.2
Nc1nc(-c2ccccc2)c(N=Nc2ccccc2Cl)s1 | 5.9 | 3.0 | -4.6 | -2.0 | 6.5 | 21.6* | 0.4
O=C(O)c1[nH]c2ccccc2c1C(c1cc(Cl)cc([N+](=O)[O-])c1O)c1c(C(=O)O)[nH]c2ccccc12 | -23.0 | 9.9 | -2.8 | -1.1 | 5.7 | 21.6* | 7.4
COc1ccc(CCN2CC(C(=O)N3CCCCCC3)CCC2=O)cc1 (stereo not drawn) | -0.7 | 0.3 | -0.7 | 4.5 | 2.0 | 3.0 | .
Cc1cc2nc3s/c(=C/c4ccc(-c5ccccc5C(=O)O)o4)c(=O)n3c2cc1C | -1.3 | -4.1 | 3.8 | -7.7 | 1.6 | -4.4 | .
COc1ccc(/C=C2\N=C(C(C)(C)C)OC2=O)c(OC)c1 | -2.4 | 5.3 | -0.8 | 0.4 | 12.0 | -3.3 | .
C=CCN(CC=C)S(=O)(=O)c1ccc(C(=O)Nc2nnc(COC)o2)cc1 | 4.3 | -1.5 | -1.5 | -6.4 | 7.9 | 10.9 | .
Cc1ccc(Sc2ncccc2C(=O)NCC(c2ccc(F)cc2)N2CCOCC2)cc1C (stereo not drawn) | 7.5 | -0.4 | 8.1 | -1.7 | -1.9 | -17.9 | .
Cc1ccc2c(c1)sc(C)[n+]2CCCS(=O)(=O)[O-] | 3.0 | -0.8 | 11.9 | -3.6 | 1.9 | -5.8 | .
CC(=O)N1CC23C=CC(CC2CC12CCCCCC2)O3 (stereo not drawn) | -3.6 | -2.7 | 4.0 | -1.5 | 5.9 | -12.4 | .
CCSc1cc(N2CCCC2)nc(-c2cccc(C)c2)n1 | 3.3 | -2.2 | 5.0 | 2.3 | 2.9 | 18.2* | -0.4
N=C(N)c1ccc(N=Nc2c(O)ccc3c2[nH]c2ccccc23)cc1 | -23.6 | -7.0 | . | 2.8 | 7.6 | 26.2* | 29.8*
CCN(CC)S(=O)(=O)c1ccc(N/N=C/c2ccccc2OCC(=O)O)c([N+](=O)[O-])c1 | -0.7 | -0.7 | -1.0 | -0.9 | 8.7 | 18.8* | -0.5
Cc1onc(-c2ccccc2Cl)c1C(=O)NNC(=O)c1ccccc1F | -7.6 | -0.8 | 4.4 | -2.2 | -0.4 | -4.2 | .
COCCN1CCN(Cc2nc(C3(c4ccc(C)cc4)CCCC3)no2)CC1 | -0.5 | 0.3 | 1.9 | -2.3 | 2.6 | 19.4* | -1.5

Bioassay records (PubChem BioAssay)
